Compounds with a hit are over-represented: about 7.5% of the library has one in this group of screens.
Rab9 promoter act – activators of Rab9 promoter | AID 485297 | Potency, µM (highest dose often 9.22 µM), actives largely listed as activators | 2.8% of 320,000 active | Huh7 Rab9 promoter-luciferase reporter, luminescence, 24 h; also: nearly all actives have a fitted effect of over 60% in size
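Luminescence read-out: Huh7 cells stably expressing Rab9-luciferase, treated 24 h with compound at 37 °C, then lysed with luciferase reagent for 10 min at ambient before reading.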
SMN2 splice up – enhancers of SMN2 splice variant expression; 2.8% of 210,000 active; HEK293 SMN2-luciferase splicing reporter, luminescence, 30-36 h; Potency, µM (titrated, usually from 46.1 µM), usual class: activators; also: nearly all actives have a fitted effect of over 55% in size
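HEK293 cells carry an SMN2 minigene-luciferase reporter in which exon 7 inclusion puts luciferase in frame. Cells were seeded at 2000 cells/well, attached for 10-12 hours, then exposed to compounds for 30-36 hours at 37C before ONE-Glo luminescence.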
FLuc modulator – inhibits or activates purified firefly luciferase, miR-21 counter-screen. AID 588342. purified FLuc, Km substrates, luminescence inhibition. P08659. 6.9% of 360,000 active. Potency, µM (top dose mostly 57.5 µM), usual class: inhibitors; also: nearly all actives have a fitted effect of over 55% in size
Target sequence (P08659 whole entry, looked up): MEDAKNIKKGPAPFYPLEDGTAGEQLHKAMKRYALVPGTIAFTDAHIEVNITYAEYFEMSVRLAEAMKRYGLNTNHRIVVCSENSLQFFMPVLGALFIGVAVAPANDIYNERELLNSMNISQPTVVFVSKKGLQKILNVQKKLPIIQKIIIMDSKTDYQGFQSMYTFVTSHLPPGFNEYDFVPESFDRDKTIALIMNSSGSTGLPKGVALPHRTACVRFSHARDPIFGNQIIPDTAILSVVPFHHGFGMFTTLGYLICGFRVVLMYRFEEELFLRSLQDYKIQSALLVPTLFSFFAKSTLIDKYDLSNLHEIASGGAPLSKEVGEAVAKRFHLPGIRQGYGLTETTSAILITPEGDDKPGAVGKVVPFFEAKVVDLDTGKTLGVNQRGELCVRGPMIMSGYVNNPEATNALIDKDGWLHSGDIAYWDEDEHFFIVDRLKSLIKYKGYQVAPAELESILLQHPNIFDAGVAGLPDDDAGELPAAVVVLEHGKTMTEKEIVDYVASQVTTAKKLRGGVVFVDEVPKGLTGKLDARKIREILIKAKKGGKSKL
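Biochemical qHTS of compounds, final roughly 60 µM downward over six points, against 10 nM purified firefly luciferase using Km concentrations of substrates (10 uM D-luciferin, 10 uM ATP) in Tris acetate pH 7.5 buffer; luminescence output.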
NPC1 promoter act – activators of NPC1 promoter | 2.4% of 320,000 active | AID 485313 | Huh7 NPC1 promoter luciferase reporter, 24 h | Potency, µM (highest dose often 9.22 µM), most hits filed as activators; also: nearly all actives have a fitted effect of over 60% in size
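Quantitative HTS used a cell-based reporter: Huh7 cells stably bearing the NPC1 promoter upstream of luciferase were treated with compounds for 24 h, and promoter activation was read as luminescence.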
ELG1 genotox – induces genotoxicity in HEK293T cells with luciferase-tagged ELG1; HEK293T ELG1-luciferase reporter, luminescence, 16 h; Potency, µM (highest dose often 46 µM), most hits filed as activators; 1.3% of 330,000 active; also: nearly all actives have a fitted effect of over 60% in size
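Luminescence read-out: rising ELG1-luciferase signal, reflecting elevated ELG1 protein under genetic stress, flags genotoxic compounds. Cells were treated for 16 hr at 37 °C before ONE-Glo detection.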
A number is an active result; i = inactive; ? = inconclusive; nt = not tested or not shown; [ ] = remark or other dose. Calls follow the shape of the dose curve; as a rule, active = well fitted curve in the direction sought with a large enough effect; inconclusive = small, poorly fitted or top-dose-only effect, or another doubt; inactive = no such curve, though single readings can be large; an effect the other way counts as inactive or inconclusive.

SMILES	Rab9 promoter act	SMN2 splice up	FLuc modulator	NPC1 promoter act	ELG1 genotox
CCN1C(=S)SC(=O)C1=C1C=C(C)N(CCOC)C(C)=C1	0.79µM	?	2.4µM	0.4µM	1.6µM
FC(F)(F)c1ccccc1-c1nc(-c2ccncc2)no1	i	nt	?	i	i
Cc1nc(C(F)(F)F)c(C(=O)N/N=C(\N)c2cccnc2)s1	i	i	i	i	i
Cc1cc(C(=O)Nc2ccc3ccccc3c2)oc1C	0.79µM	nt	2.1µM	0.63µM	9.2µM
O=C(O)CSc1nnc(-c2ccc3c(c2)OCO3)o1	i	i	?	i	i
COc1ccc(OC)c(/C=C/C(=O)c2ccc3c(c2)OCCO3)c1	i	nt	2.4µM	i	i
CCCCN1CN=C(Nc2nc3ccccc3o2)NC1	3.5µM	i	?	?	?
O=C(N/N=C/c1ccc2cccc(OCc3ccccc3)c2n1)c1ccc(Br)cc1	i	i	2.7µM	i	i
CC(C)c1ccc(NC(=O)c2csnn2)cc1	1.78µM	?	2.13µM	1.58µM	1.16µM
CCOc1ccc(NC(=O)c2cccc3ccccc23)cc1	i	nt	i	i	i
CN(C)c1ccc(/C=C/c2ccncc2)cc1	?	?	?	?	16.4µM
Cc1noc(/C=C/c2ccccc2F)c1S(=O)(=O)N1CCC(C(=O)N2CCN(C)CC2)CC1	i	nt	i	i	i[9.26 µM]
CCn1nc(C(=O)OCC(=O)c2cc(C)n(Cc3cccs3)c2C)c2ccccc2c1=O	i	?	3µM	i	18µM
Cc1c(C)c2ccc(OCC(=O)NCc3ccccn3)cc2oc1=O	i	nt	i	i	i
C(=N\Nc1nc2ccccc2[nH]1)/C1CCCCC1	i	i	3.4µM	i	?
O=c1[nH]cnc2c1sc1nc(-c3ccccc3)c3c(c12)CCCC3	i	i	i	i	i
Cc1ccc(-c2c(C(=O)N3CCN(c4cccc(C)c4C)CC3)oc(=O)c3ccccc23)cc1	nt	i	i	nt	nt
CCOc1ccc(-c2nnc(N(CC)C(=O)C3CCC3)s2)cc1	i	i	7.6µM	i	?
O=C(N/N=C/c1cccc(Br)c1)C1CC(=O)N(c2ccccc2)C1 (stereo unspecified)	i	nt	i	i	i
CC(C)c1ccc(OCc2ccc(C(=O)NN3CCN(C)CC3)o2)cc1	2.5µM	14µM	?	2.2µM	?
O=C(CN1CCc2ccccc2C1)Nc1ccc(Br)cc1	i	i	?	i	i
O=C(N/N=C/c1ccc2ncccc2c1)c1cccc([N+](=O)[O-])c1	i	nt	3.4µM	i	i
CCCNC(=O)c1ccc2c(c1)nc(C)n2-c1cccc(Cl)c1	i	nt	i	i	i
O=C(OCC(=O)N1CCCC1)c1ccccc1O	?	nt	15µM	2.8µM	?
COc1cc2[nH]c(Cl)c([N+](=O)[O-])c2cc1OC	i	nt	i	i	?
SMILES	Rab9 promoter act	SMN2 splice up	FLuc modulator	NPC1 promoter act	ELG1 genotox
CC1(C)C(=O)Nc2ccccc2N1C(=O)COC(=O)c1cccnc1Cl	nt	nt	nt	nt	i
Cc1ccc(/C=C/C(=O)Nc2ccc(S(=O)(=O)Nc3ncccn3)cc2)cc1	i	i	9.5µM	i	i
C/C(=C\c1ccccc1)C(=O)Nc1cc(C)on1	?	i	15.1µM	i	?
CCc1ccccc1NC(=S)N1N=CCC1c1ccccc1 (stereo unspecified)	i	i	i	i	i
CC(C)(C)c1ccc(OCCC(=O)OCC(=O)NC2CC2)cc1	i	nt	15.1µM	i	i
Oc1ccc(NCc2ccccc2OCc2ccc(Cl)cc2)cc1	nt	22µM	21µM	nt	nt
O=C(CN1C(=O)CSc2ccc(S(=O)(=O)N3CCCCC3)cc21)NCc1ccccc1	i	nt	i	i	i
O=C(NC(=S)Nc1ccccc1Cl)c1csnn1	i	i	13.5µM	i	i
Cc1ccc2c(CNCc3ccco3)cc(=O)oc2c1	?	12.6µM	23.9µM	?	?
COC(=O)c1c(NC(=O)c2nc3nc(C)cc(C(F)F)n3n2)sc2c1CCC2	i	i	i	i	i
COc1ccc(C(=O)/C=C/c2ccc(C)cc2)c(OC(=O)c2ccc([N+](=O)[O-])cc2)c1	i	i	6.75µM	i	i
Cc1ccc(OCCNC(=O)CCNS(=O)(=O)c2ccc3ccccc3c2)cc1	i	nt	i	i	i
COc1cc(C(=O)Oc2ccccc2/C=N/NC(=O)c2ccc(Cl)cc2Cl)cc(OC)c1OC	?	?	?	3.5µM	i
O=C(Nc1ccc(F)cc1F)c1noc2c1CCc1ccccc1-2	nt	11µM	?	nt	nt
Cc1cc(CN(C)C(=O)c2cc(COc3ccc(C)c(C)c3)on2)on1	1.4µM	nt	12µM	2.5µM	16µM
COc1ccc(NC(=O)Cn2c(=O)oc3cc(S(=O)(=O)NCc4ccccc4)ccc32)c(OC)c1	nt	nt	i	nt	nt
CC(c1ccco1)N(C(=O)COc1ccc(Cl)cc1)c1ccccn1 (stereo unspecified)	i	?	21µM	i	8.9µM
CCCNC(=O)c1cc2cc([N+](=O)[O-])ccc2s1	i	i	i	i	i
COc1ccc2oc(=Nc3ccccc3)c(-c3nc4ccccc4[nH]3)cc2c1	?	12.6µM	6.01µM	?	7.31µM
COc1ccc(NC(=O)Nc2cccs2)cc1Cl	?	nt	8.5µM	?	?
O=c1c2ccccc2nc(-c2ccco2)n1Cc1ccccc1	nt	?	13.5µM	nt	nt
CC(=O)Nc1ccc(NC(=O)C(=O)c2cn(CC(=O)N3CCCCC3)c3ccccc23)cc1	i	i	i	i	i
COc1ccc(C(=O)NCC(=O)OCC(=O)Nc2ncc(Cl)cc2Cl)cc1[N+](=O)[O-]	i	nt	i	i	i
O=C(OC1CCOC1=O)c1ccc(Cl)c(S(=O)(=O)N2CCOCC2)c1 (stereo unspecified)	i	nt	i	i	i
O=C(OCC(=O)c1ccc[nH]1)c1ccc(Cl)c(Cl)c1	nt	nt	nt	nt	i
SMILES	Rab9 promoter act	SMN2 splice up	FLuc modulator	NPC1 promoter act	ELG1 genotox
Cc1cc2nn(-c3ccc(F)cc3)nc2cc1NC(=O)c1ccc(OC(C)C)cc1	nt	i	i	nt	nt
O=C(CSc1nnc(NC(=O)c2ccc3c(c2)OCO3)s1)NCc1ccco1	0.71µM	4µM	0.76µM	1.1µM	?
Cn1c(=O)c2c(SCc3ccccn3)nc(C3CC3)nc2n(C)c1=O	i	i	i	i	16µM
Cc1ccc(O)c(-c2cc(-c3ccccc3C)[nH]n2)c1	i	i	?	i	i
N#Cc1ccc(C(=O)NC2CCCCCCC2)cc1	1.41µM	nt	21.3µM	1.78µM	?
CCc1cccc(C)c1NC(=O)C1CCN(S(=O)(=O)c2c(C)noc2/C=C/c2c(C)cc(C)cc2C)CC1	nt	nt	i	nt	nt
C=CCn1c(=S)[nH]c2cc(-c3ccccc3)sc2c1=O	i	nt	1.9µM	i	i
COCCn1c(C)cc(C(=O)CSc2ccc3ccccc3n2)c1C	?	11.2µM	12µM	?	i
Cc1[nH]c2ccccc2c1C(=O)NS(=O)(=O)Nc1ccc(F)cc1	i	i	?	i	i
COc1ccc(NC(=O)Nc2ccccc2SC)c(OC)c1	i	i	i	i	i
CCOC(=O)c1ccc(NC(=O)Nc2cccc(C)n2)cc1	i	i	i	i	?
COc1ccc2[nH]c3c(N4CC(C)OC(C)C4)ncnc3c2c1 (stereo unspecified)	i	i	i	i	i
COc1cccc(-n2cnnc2SC(C)C(=O)NC2CCCC2)c1 (stereo unspecified)	i	nt	nt	i	i

Bioassay records as filed in PubChem BioAssay.
